According to PubChem BioAssay (Tox21):
Records with an inconclusive call do not appear. Activity calls are given as the source filed them. Unless noted, calls follow the shape of the dose curve; as a rule, active = well fitted curve in the direction sought with a large enough effect in the repeat runs; inconclusive = weak or mixed curves; inactive = no such curve, though single readings can be large; an effect the other way counts as inactive or inconclusive.

Experiments:
[1] = qHTS assay to identify small molecule agonists of the sonic hedgehog signaling (Shh) pathway - cell viability counter screen (AID 1259366); details: NIH/3T3 Gli1-Luc viability, CellTiter-Fluor, 24 h; series mostly up to 92.4 µM; also: nearly all actives have a fitted effect of over 50% in size
Outline: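 NIH/3T3-derived Gli1-Luc reporter cells, 2,000 per well, received compound after 4 h and were treated about 23 h at 37C. Viability measured in the same wells by CellTiter-Fluor fluorescence after 1 h.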

[2] = qHTS assay to identify small molecule antagonists of the sonic hedgehog signaling (Shh) pathway - cell viability counter screen (AID 1259367); details: NIH/3T3 Gli1-Luc viability, CellTiter-Fluor, 24 h; series mostly up to 92.4 µM; also: nearly all actives have a fitted effect of over 55% in size
Outline: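 Using CellTiter-Fluor, viability of Gli1-Luc reporter 3T3 cells is read by fluorescence in the wells used for the Shh luciferase assay. Treatment lasts 23 hr with conditioned medium, then reagent 1 hr at 37C.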

[3] = qHTS assay to identify small molecule agonists of the sonic hedgehog signaling (Shh) pathway (AID 1259368; calls by dose curve;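 also: NIH/3T3-derived 3T3Gli1-Luc cells carrying a stable Gli1-driven firefly luciferase reporter; nearly all actives have a fitted effect of over 15% in size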); details: NIH/3T3 Gli1-Luc reporter, luciferase, 24 h, active compounds read high; series mostly up to 92.4 µM
Outline: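 Mouse fibroblast (NIH/3T3) reporter cells with stably integrated Gli1-Luc were treated 24 hr with compound; firefly luciferase luminescence served as the read-out.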

[4] = qHTS assay to identify small molecule antagonists of the sonic hedgehog signaling (Shh) pathway (AID 1259369; calls by dose curve; also: nearly all actives have a fitted effect of over 45% in size); details: NIH/3T3 Gli1-Luc reporter, Shh antagonist, luminescence 24 h; series mostly up to 92.4 µM
Outline: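 Conditioned medium drives Shh signalling in 3T3Gli1-Luc cells; compounds in DMSO co-applied, 24hr at 37 C, then luciferase luminescence.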

[5] = target: Estrogen receptor beta (Homo sapiens) (UniProt Q92731); assay: qHTS assay to identify small molecule agonists of the estrogen receptor beta (ER-beta) signaling pathway (AID 1259377; active = well fitted activation curve with a large enough effect in the signal ratio in the repeat runs, not every such curve was filed as active; the % refers to the signal ratio); details: ER-beta-UAS-bla HEK293T, beta-lactamase FRET ratio, 16 h; series mostly up to 92.4 µM
Estrogen receptor beta (Homo sapiens), sequence (Q92731 whole entry, looked up): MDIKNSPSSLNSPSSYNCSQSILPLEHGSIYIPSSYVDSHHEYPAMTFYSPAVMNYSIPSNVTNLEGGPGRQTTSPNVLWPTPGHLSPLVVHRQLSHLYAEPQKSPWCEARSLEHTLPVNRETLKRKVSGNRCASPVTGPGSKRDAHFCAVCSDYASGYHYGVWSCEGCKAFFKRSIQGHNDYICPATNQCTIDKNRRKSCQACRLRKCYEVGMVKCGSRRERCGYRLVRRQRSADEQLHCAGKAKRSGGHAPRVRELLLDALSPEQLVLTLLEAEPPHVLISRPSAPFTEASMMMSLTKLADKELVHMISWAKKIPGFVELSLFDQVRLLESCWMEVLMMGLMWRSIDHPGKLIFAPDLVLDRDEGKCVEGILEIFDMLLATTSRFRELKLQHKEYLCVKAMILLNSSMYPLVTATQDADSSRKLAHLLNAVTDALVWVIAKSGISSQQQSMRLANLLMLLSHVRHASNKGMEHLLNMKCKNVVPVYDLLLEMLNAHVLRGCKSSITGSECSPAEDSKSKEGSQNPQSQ
Outline: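 ER-beta-UAS-bla HEK293T cells in medium with 2% charcoal-stripped FBS were exposed to compounds for 16 h at 37C. Beta-lactamase reporter activity was read as fluorescence after 2 h with LiveBLAzer B/G FRET substrate at room temperature.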

[6] = target: Estrogen receptor beta (Homo sapiens) (UniProt Q92731); assay: qHTS assay to identify small molecule antagonists of the estrogen receptor beta (ER-beta) signaling pathway (AID 1259378; active = well fitted inhibition curve with a large enough effect in the signal ratio in the repeat runs, not every such curve was filed as active; the % refers to the signal ratio); details: ER-beta-UAS-bla HEK293T, beta-lactamase FRET ratio, 16 h; series mostly up to 92.4 µM
Outline: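 Antagonist mode: compounds added to beta-lactamase reporter HEK293T ER-beta-UAS cells stimulated with E2 (1nM final), 16 hr at 37C. LiveBLAzer B/G FRET substrate, 2 hours room temperature, fluorescence read-out.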

[7] = qHTS assay to identify small molecule agonists of the androgen receptor (AR) signaling pathway in the presence of an antagonist - cell viability counter screen (AID 1259379); details: MDA-kb2 viability, CellTiter-Fluor, 16 h; series mostly up to 92.4 µM;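 also: MDA-kb2 human breast cancer cells carrying an MMTV luciferase reporter; nearly all actives have a fitted effect of over 25% in size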
Outline: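 A CellTiter-Fluor read-out measured viability of MDA-kb2 reporter cells (MMTV promoter with AR and GR response elements). Treatment: nilutamide 3.0uM final with compounds at 15 concentrations, 16 hr, 37C, 0% CO2.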

[8] = qHTS assay to identify small molecule agonists of the estrogen receptor beta (ER-beta) signaling pathway - cell viability counter screen (AID 1259380); details: ER-beta-bla HEK293T viability, CellTiter-Glo luminescence, 16 h; series mostly up to 92.4 µM; also: nearly all actives have a fitted effect of over 30% in size
Outline: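 Cells used were ER-beta-UAS-bla HEK293T in medium with 2% charcoal-stripped FBS. They were treated for 16 hr at 37C. Viability came from CellTiter-Glo luminescence.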

[9] = qHTS assay to identify small molecule antagonists of the estrogen receptor beta (ER-beta) signaling pathway - cell viability counter screen (AID 1259382); details: ER-beta-UAS-bla HEK293T viability, CellTiter-Glo luminescence, 16 h; series mostly up to 92.4 µM; also: nearly all actives have a fitted effect of over 55% in size
Outline: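 Agonist-stimulated (1nM E2) ER-beta-UAS-bla HEK293T cells are incubated with library compounds for 16 hr at 37C. Cell viability is then assessed in the reporter-assay wells by adding CellTiter-Glo and reading luminescence after 30 min.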

[10] = target: Androgen receptor (Homo sapiens) (UniProt P10275); assay: qHTS assay to identify small molecule agonists of the androgen receptor (AR) signaling pathway in the presence of an antagonist (AID 1259381; calls by dose curve; also: nearly all actives have a fitted effect of over 15% in size); details: MDA-kb2 MMTV-luciferase, AR agonist + nilutamide, 16 h; series mostly up to 92.4 µM
Androgen receptor (Homo sapiens), sequence (P10275 whole entry, looked up): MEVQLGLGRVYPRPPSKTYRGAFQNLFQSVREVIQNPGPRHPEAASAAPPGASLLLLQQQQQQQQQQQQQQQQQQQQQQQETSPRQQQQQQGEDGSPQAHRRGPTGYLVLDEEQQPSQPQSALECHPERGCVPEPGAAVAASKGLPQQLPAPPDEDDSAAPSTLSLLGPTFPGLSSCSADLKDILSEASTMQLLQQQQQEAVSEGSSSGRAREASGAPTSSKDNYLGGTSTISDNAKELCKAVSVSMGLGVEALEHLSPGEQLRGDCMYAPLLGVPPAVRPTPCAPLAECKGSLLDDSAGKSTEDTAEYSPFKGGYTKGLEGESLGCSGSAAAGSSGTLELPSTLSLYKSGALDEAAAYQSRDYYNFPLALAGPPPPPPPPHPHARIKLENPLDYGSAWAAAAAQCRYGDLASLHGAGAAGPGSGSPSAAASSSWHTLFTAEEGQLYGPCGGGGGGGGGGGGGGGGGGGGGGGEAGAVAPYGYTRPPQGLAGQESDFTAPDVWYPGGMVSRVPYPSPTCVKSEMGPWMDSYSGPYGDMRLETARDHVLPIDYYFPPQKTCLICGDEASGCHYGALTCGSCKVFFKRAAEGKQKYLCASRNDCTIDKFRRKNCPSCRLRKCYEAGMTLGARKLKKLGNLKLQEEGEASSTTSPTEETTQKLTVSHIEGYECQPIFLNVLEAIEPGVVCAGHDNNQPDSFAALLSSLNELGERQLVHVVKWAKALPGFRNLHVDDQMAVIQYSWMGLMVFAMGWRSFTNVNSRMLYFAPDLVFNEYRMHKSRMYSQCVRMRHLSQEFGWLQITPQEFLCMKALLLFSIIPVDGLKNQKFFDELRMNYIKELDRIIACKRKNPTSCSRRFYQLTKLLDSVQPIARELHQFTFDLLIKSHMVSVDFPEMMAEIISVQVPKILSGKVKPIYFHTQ
Outline: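 Using human MDA-kb2 cells with an MMTV promoter–luciferase construct (AR and GR response elements), agonist activity is scored under 3.0uM nilutamide (final) co-treatment; 16hr incubation, 37C, luminescence readout via ONE-Glo.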
% is scaled to controls: 0 for no effect and ±100 for the full control effect.

O=C(O)/C=C(\CC(=O)O)C(=O)O
inactive: outcome [1] | outcome [2] | outcome [3] | Potency [4] | Potency [5] | outcome [6] | outcome [7] | Potency [8] | outcome [9]

CCc1ncc(C)[nH]1
inactive: outcome [1] | outcome [2] | outcome [3] | Potency [4] | Potency [5] | outcome [6] | outcome [7] | Potency [8] | outcome [10] | outcome [9]

Cc1ccc2cccnc2c1
inactive: outcome [1] | outcome [2] | outcome [3] | Potency [4] | Potency [5] | outcome [6] | outcome [7] | Potency [8] | outcome [10] | outcome [9]

CC[C@@]1(c2ccccc2)NC(=O)N(C)C1=O
inactive: outcome [1] | outcome [2] | outcome [3] | Potency [4] | Potency [5] | outcome [6] | outcome [7] | Potency [8] | outcome [9]

COc1cc(OC)cc(OC)c1
inactive: outcome [1] | outcome [2] | outcome [3] | Potency [4] | Potency [5] | outcome [6] | outcome [7] | Potency [8] | outcome [10] | outcome [9]

CN(C)c1cc(NC(=O)CNC(C)(C)C)c(O)c2c1C[C@H]1C[C@H]3[C@H](N(C)C)C(=O)C(C(N)=O)=C(O)[C@@]3(O)C(=O)C1=C2O
inactive: outcome [1] | outcome [2] | outcome [3] | Potency [4] | Potency [5] | outcome [6] | outcome [7] | Potency [8] | outcome [10] | outcome [9]

COc1cnc(NS(=O)(=O)c2ccc(N)cc2)nc1
inactive: outcome [1] | outcome [2] | outcome [3] | Potency [4] | Potency [5] | outcome [6] | outcome [7] | Potency [8] | outcome [9]

NNC(=O)OCc1ccccc1
inactive: outcome [1] | outcome [2] | outcome [3] | Potency [4] | Potency [5] | outcome [6] | outcome [7] | Potency [8] | outcome [10] | outcome [9]

CCCC(C)C(O)CC (configuration not stated)
inactive: outcome [1] | outcome [2] | outcome [3] | Potency [4] | Potency [5] | outcome [6] | outcome [7] | Potency [8] | outcome [9]

CC(C)CC(O)Cc1ccccc1 (configuration not stated)
inactive: outcome [1] | outcome [2] | outcome [3] | Potency [4] | Potency [5] | outcome [6] | outcome [7] | Potency [8] | outcome [10] | outcome [9]

CCN1CCN(C(=O)N[C@@H](C(=O)N[C@@H]2C(=O)N3C(C(=O)O)=C(CSc4nnnn4C)CS[C@H]23)c2ccc(O)cc2)C(=O)C1=O
inactive: outcome [1] | outcome [2] | outcome [3] | Potency [4] | Potency [5] | outcome [6] | outcome [7] | Potency [8] | outcome [9]

CC/C=C\CCCCCCCCCCOC(C)=O
inactive: outcome [1] | outcome [2] | outcome [3] | Potency [4] | Potency [5] | outcome [6] | outcome [7] | Potency [8] | outcome [9]

CCCCCCCC(=O)N(C)C
inactive: outcome [1] | outcome [2] | outcome [3] | Potency [4] | Potency [5] | outcome [6] | outcome [7] | Potency [8] | outcome [9]

CCCCCCCCC1CO1 (configuration not stated)
inactive: outcome [1] | outcome [2] | outcome [3] | Potency [4] | Potency [5] | outcome [6] | outcome [7] | Potency [8] | outcome [10] | outcome [9]

CCCC(=O)C(CC)Sc1ccoc1C (configuration not stated)
inactive: outcome [1] | outcome [2] | outcome [3] | Potency [4] | Potency [5] | outcome [6] | outcome [7] | Potency [8] | outcome [10] | outcome [9]

CC(C)(Sc1cc(C(C)(C)C)c(O)c(C(C)(C)C)c1)Sc1cc(C(C)(C)C)c(O)c(C(C)(C)C)c1
inactive: outcome [1] | outcome [2] | outcome [3] | Potency [4] | Potency [5] | outcome [6] | outcome [7] | Potency [8] | outcome [9]

CC(O)C(CO)C(C)O (configuration not stated)
inactive: outcome [1] | outcome [2] | outcome [3] | Potency [4] | Potency [5] | outcome [6] | outcome [7] | Potency [8] | outcome [10] | outcome [9]

C=CCCCCCCCCCCCCCC
inactive: viability change, negative = cytotoxic [1] -2.14% [at 19 µM] | viability change, negative = cytotoxic [2] -0.0329% [at 19 µM] | activity change [3] -0.591% [at 18.9 µM] | activity change, negative = inhibition [4] 8.65% [at 19 µM] | activation [5] 1.28% [at 19 µM] | activity, negative = inhibition [6] 2.19% [at 19 µM] | activity change, negative = cytotoxicity [7] -2.34% [at 19 µM] | activity change, negative = cytotoxicity [8] 1.12% [at 19 µM] | activity change, negative = cytotoxicity [9] -6.85% [at 19 µM]

CCCCCCCCCCCBr
inactive: outcome [1] | outcome [2] | outcome [3] | Potency [4] | Potency [5] | outcome [6] | outcome [7] | Potency [8] | outcome [9]

C[C@@H]1CCC[C@H](C)N1CCCC(O)(c1ccccc1)c1ccccn1 (some centres not stated)
inactive: outcome [1] | outcome [2] | outcome [3] | Potency [4] | Potency [5] | outcome [6] | outcome [7] | Potency [8] | outcome [10] | outcome [9]

CN1C(CCl)Nc2cc(Cl)c(S(N)(=O)=O)cc2S1(=O)=O (configuration not stated)
inactive: outcome [1] | outcome [2] | outcome [3] | Potency [4] | Potency [5] | outcome [6] | outcome [7] | Potency [8] | outcome [9]

CN(C)c1ccncc1
inactive: outcome [1] | outcome [2] | outcome [3] | Potency [4] | Potency [5] | outcome [6] | outcome [7] | Potency [8] | outcome [9]

C/C(Cl)=C/CCl
inactive: outcome [1] | outcome [2] | outcome [3] | Potency [4] | Potency [5] | outcome [6] | outcome [7] | Potency [8] | outcome [10] | outcome [9]

CCc1ccc(CC)cc1
inactive: outcome [1] | outcome [2] | outcome [3] | Potency [4] | Potency [5] | outcome [6] | outcome [7] | Potency [8] | outcome [9]

Cc1cc(=O)oc2cc(O[C@@H]3SC[C@@H](O)[C@H](O)[C@H]3O)ccc12
inactive: outcome [1] | outcome [2] | outcome [3] | Potency [4] | Potency [5] | outcome [6] | outcome [7] | Potency [8] | outcome [10] | outcome [9]
